# Cycloheximide cs – counter-screen for Shiga toxin inhibitors: cycloheximide protein synthesis inhibition; actives 12% (n = 300,000); cell reporter, cycloheximide protein synthesis inhibition counterscreen; AID 2314; max response, %; in the data active = max response mostly above about 13%, no sharp cut-off; inactive = mostly below about 14%; also: read at 38.3 µM for the half of the compounds with a filed dose; 0% is about no effect
# SARS PLpro yeast – blocks SARS-CoV papain-like protease in a yeast assay; AID 485353; S. cerevisiae expressing SARS-CoV PLpro, growth rescue; Potency, µM (doses to about 32.9 µM), for inactives: top-dose activity, positive = growth rescue, usual class: activators; actives 0.19% (n = 330,000); calls by dose curve; also: potency is read from the fitted curve at half-maximal effect; 0% is about no effect; nearly all actives have a fitted effect of over 55% in size
# Pf growth 48h – P. falciparum growth inhibition at 48 hours (one generation); P. falciparum luciferase growth in erythrocytes, 48 h; Potency, µM (titrated, usually from 28.7 µM), inactives show top-dose activity change, negative = inhibition, most hits filed as inhibitors; actives 5.9% (n = 310,000); AID 504832; also: potency is read from the fitted curve at half-maximal effect; % is scaled to controls: 0 for no effect and ±100 for the full control effect
#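 First compound was added to culture medium, then infected red cells at 0.1% parasitemia and 2% hematocrit (final). After incubation at 37 C under 5% CO2, luciferase detection reagent was dispensed and light output recorded.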
# NS1 inh – influenza NS1 inhibition. AID 2326. actives 0.4% (n = 270,000). Potency, µM (series often up to 46.1 µM), for inactives: at the top dose activity, positive = more growth; calls by dose curve; also: potency is read from the fitted curve at half-maximal effect; actives are rising curves; nearly all actives have a fitted effect of over 50% in size
#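 Read-out: OD600 growth recovery of NS1-expressing budding yeast. Cells grown overnight at 30C in -URA glucose medium, washed, resuspended and diluted 1:100 in 2% galactose assay medium, pH 6.0. Same strain lacking NS1 served as positive control.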
# Pf growth 96h – P. falciparum growth inhibition at 96 hour, primary screen for plastid delayed-death inhibitors; AID 504834; P. falciparum luciferase reporter growth, 96 h; Potency, µM (series often up to 28.7 µM), for inactives: top-dose activity change, negative = inhibition, hits mostly inhibitors; actives 6.9% (n = 320,000); also: potency is read from the fitted curve at half-maximal effect; % is scaled to controls: 0 for no effect and ±100 for the full control effect
#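 Parasite growth measured via integrated firefly luciferase reporter in P. falciparum. Infected erythrocytes at 2% hematocrit, 0.05% parasitemia final were treated 96 hours at 37 C under 5% CO2, and luminescence was read.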
# Shiga toxin inh – Shiga toxin inhibition; inhibition, % at 38.7 µM; Vero cells, Shiga toxin protein synthesis inhibition reporter; AID 2315; actives 9.2% (n = 290,000); in the data active = inhibition mostly above about 28%, no sharp cut-off; inactive = mostly below about 43%; also: 0% is about no effect
# The depositor's hits bear a star; ? = inconclusive; / = no result given; ! = not confirmed by another sample; [ ] = another dose, or the depositor's remark. Compounds with a hit are over-represented: about 21% of the library has one in this group of screens. Unless noted, calls follow the shape of the dose curve; as a rule, active = well fitted inhibition curve with a large enough effect; inconclusive = small, poorly fitted or top-dose-only effect, or another doubt; inactive = no such curve, though single readings can be large or run the other way.
SMILES,Cycloheximide cs,SARS PLpro yeast,Pf growth 48h,NS1 inh,Pf growth 96h,Shiga toxin inh
O=C(C[C@@H]1C/C=C/CC[C@@H](Cc2ccc(F)cc2)C(=O)OC[C@H](Cc2ccccc2)NC1=O)N[C@H](CO)Cc1ccccc1,/,-5.6%,/,/,/,/
CC(C)Oc1ccc(Br)cc1/C=N\NC(N)=S,-2.8,14.9%,-8.6%,18.2%,?,-3.3
CN(C)CCCNC(=O)C(=O)Nc1ccc2c(c1)N(S(=O)(=O)c1cccs1)CCC2,/,0.3%,9.28µM*,/,?,/
O=C(NCc1n[nH]c(=S)n1-c1ccc([N+](=O)[O-])cc1)c1ccc(S(=O)(=O)N2CCOCC2)cc1,7.7,-5.4%,5.6%,/,6.57µM*,20.5
COc1ccc2[nH]c(C)c(CCNC(=S)Nc3cccc(C)c3)c2c1,-1.7,3.2%,?,20.6%,?,-10.4
CC1=NCCN1S(=O)(=O)c1cc(Cl)ccc1Cl,-0.2,3.4%,21.0%,-11.1%,/,-15.1
CN(CC(=O)Nc1ccc(F)cc1)C(=O)COC(=O)CN1C(=O)NC2(CCCC2)C1=O,3.4,-0.2%,?,-1.3%,17.2%,-18.4
CC(=O)c1c(C)[nH]c(C(=O)OCC(=O)N2CCN(S(=O)(=O)c3ccc(C)cc3)CC2)c1C,/,-0.6%,?,/,13.1µM*,/
Cc1cccc(OCC(=O)Nc2cc(S(=O)(=O)N3CCOCC3)ccc2N2CCCC2)c1C,/,-2.2%,4.15µM*,/,7.38µM*,/
CCOC(=O)Cc1csc(NC(=O)c2ccc3ncsc3c2)n1,29.2*,-1.0%,85.4%,4.1%,93.0%,83.3*
O=C1CC(N(CCc2ccccc2)C(=S)Nc2cc(Cl)ccc2Cl)C(=O)N1c1c(Cl)cccc1Cl (stereo not given),-1.4,-6.8%,?,?,10.4µM*,-3.5
Fc1cc(Br)ccc1NC(=S)Nc1ccccc1,50.3*,-13.0%,67.3%,-11.0%,?,65.1*
CCCCNC(=O)C1Cc2cc(S(=O)(=O)N3CCCC3)ccc2N1C(C)=O (stereo not given),-9.3,-5.3%,13.0%,12.4%,?,-6.4
CC(C)C[C@@H](NC(=O)[C@@H](O)[C@H](N)Cc1ccccc1)C(=O)O,40.5*,/,/,/,/,34.3*
Cc1nnc(SCC(=O)Nc2ccccc2F)n1-c1ccc(F)cc1,-5.0,-1.3%,-7.9%[0.00184 µM],-2.8%,-0.1%,-13.2
O=C(c1cc(-c2ccc(F)cc2)nc2ccccc12)N1CCN(C2CCS(=O)(=O)C2)CC1 (stereo not given),/,1.8%,-7.7%,/,?,/
CC(C)Cc1csc(NC(=O)c2ccc(Cl)cc2)c1C(=O)O,-2.2,-65.7%,-1.1%,-11.0%,-14.1%,-6.0
Cc1ccc(C(=O)NCC(c2ccco2)N2CCc3ccccc32)cc1C (stereo not given),/,-14.0%,9.28µM*,/,?,/
Fc1cccc(CSc2nc3ccncc3[nH]2)c1,31.6*,-9.3%,137.2%,-45.3%,-0.3%,49.6*
C/C(=N\Nc1ccccc1C(=O)O)c1ccncc1,18.3*,0.6%,114.0%,15.5%,152.3%,42.9*
Fc1cc(F)c2nc(Nc3nc4cc5c(cc4s3)OCO5)sc2c1,20.7*,-14.4%,41.6%,-4.6%,102.4%,26.0
Cc1ccc(OCCCN2CCOCC2)c([N+](=O)[O-])c1,35.9*,-14.9%,127.1%,7.0%,-0.7%,73.6*
COc1ccc(CNC(=O)CSc2cccc3cccnc23)cc1,11.7,0.7%,-6.7%,-33.4%,4.6%,10.7
Nc1nc(SCC(=O)NCCO)nc2sc3c(c12)CCCC3,8.5,1.4%,22.6%,/,10.7%,-2.5
Cc1cccc(N2CCc3c2nc2ccccc2c3N)c1,16.7*!,2.0%,?,-22.5%,10.4µM*,26.9*!
C#Cc1ccc([C@H]2C=C(C(=O)N3CCN(Cc4ccc5c(c4)OCO5)CC3)O[C@@H](OCC)[C@@H]2CCCO)cc1,1.0,0.2%,4.15µM*,-10.3%,4.15µM*,-4.1
COc1cccc(C(=O)N2CCC(C(=O)NCc3ccc(C)cc3)CC2)c1,0.8,1.9%,?,-1.6%,0.6%,-11.7
CCOc1ccc(NC(=S)NCc2ccco2)cc1,15.2,5.6%,12.7%,/,23.4%,36.2
